# Mcl1-Bid inh: Mcl-1/Bid binding inhibitors, primary screen, biochemical, TR-FRET, 1536-well | Induced myeloid leukemia cell differentiation protein Mcl-1 (Homo sapiens), Q07820 | TR-FRET Mcl-1/Bid-Dy647 peptide binding | inhibition, % at 21.7 µM | hit rate 0.97% among 220,000;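 active means compounds that cut the binding signal by more than half at the single screening dose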;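 further: His-tagged Mcl-1 with europium anti-His antibody binding Bid BH3 peptide; 0% = Mcl-1 plus peptide wells and 100% = peptide-only wells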
# Target sequence (Q07820 whole entry, looked up): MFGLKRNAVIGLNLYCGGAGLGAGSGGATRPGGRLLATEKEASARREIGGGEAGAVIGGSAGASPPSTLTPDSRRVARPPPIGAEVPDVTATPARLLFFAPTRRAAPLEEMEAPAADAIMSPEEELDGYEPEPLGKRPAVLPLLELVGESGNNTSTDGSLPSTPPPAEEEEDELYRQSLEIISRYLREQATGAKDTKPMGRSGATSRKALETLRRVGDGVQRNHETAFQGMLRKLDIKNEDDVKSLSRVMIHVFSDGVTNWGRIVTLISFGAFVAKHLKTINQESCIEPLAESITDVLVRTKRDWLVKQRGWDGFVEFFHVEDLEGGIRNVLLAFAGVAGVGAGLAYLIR
# Bim-Mcl-1: inhibitors of Bim peptide binding to Mcl-1, primary screen, biochemical, bead-based flow cytometry, multiplex | Bim peptide-Mcl-1 binding | inhibition, % at 10 µM | hit rate 0.1% among 190,000 | AID 1009, 2008; in the data active means inhibition above about 40%;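 further: 0% = no compound tracer wells and 100% = peptide blocker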
# Arbovirus inh: antivirals against arbovirus infection, primary screen, cell-based, full library, 10K replicate subset | inhibition, % at 10 µM | hit rate 0.37% among 200,000 | arbovirus infection cell-based antiviral screen; in the data active means inhibition above about 30%
# 14-3-3 Bad PPI: inhibitors of 14-3-3 zeta/Bad binding, primary screen, biochemical, TR-FRET, bovine 14-3-3 zeta; 14-3-3 protein zeta/delta (Bos taurus), P63103; TR-FRET 14-3-3zeta/Dy647-pBad peptide displacement, 1 h; inhibition, % at 21.7 µM; hit rate 0.71% among 220,000; AID 781, 2007;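 active means inhibition above about 70%, limit read from the data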;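 further: 0% = full 14-3-3 plus peptide FRET controls and 100% = background without 14-3-3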
# Target sequence (P63103 whole entry, looked up): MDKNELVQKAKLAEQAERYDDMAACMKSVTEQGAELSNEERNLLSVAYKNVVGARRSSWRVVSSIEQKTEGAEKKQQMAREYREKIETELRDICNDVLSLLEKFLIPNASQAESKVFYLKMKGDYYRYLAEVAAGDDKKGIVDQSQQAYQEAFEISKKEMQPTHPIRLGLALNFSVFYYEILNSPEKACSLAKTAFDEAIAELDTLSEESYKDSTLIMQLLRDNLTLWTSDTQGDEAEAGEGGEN
# Mcl1 Noxa PPI: Mcl-1/Noxa binding inhibitors, primary screen, biochemical, TR-FRET, 1536-well; Induced myeloid leukemia cell differentiation protein Mcl-1 (Homo sapiens), Q07820; TR-FRET Mcl-1/Noxa peptide binding, 2 h; inhibition, % at 21.7 µM; hit rate 1.5% among 220,000; AID 1022, 2008;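 active means compounds that cut the protein-peptide binding signal by more than 50% relative to plate controls in a single-dose test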;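 further: His-tagged Mcl-1 with rhodamine Noxa BH3 peptide and terbium anti-His antibody; 0% = Mcl-1 plus Noxa peptide wells and 100% = peptide-only wells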
# Starred values were filed as active, the others as inactive; i = inactive; nt = no result given. Most compounds without a hit are left out; they make up all but 3% or so of the library.
SMILES,Mcl1-Bid inh,Bim-Mcl-1,Arbovirus inh,14-3-3 Bad PPI,Mcl1 Noxa PPI
O=C(Cc1ccccc1F)NCC(c1ccco1)N1CCCCC1 (centres undefined),-20,-1,9,-3,9
CCOC(=O)c1ccc2nc(C)cc(Nc3cccc(C(=O)O)c3)c2c1,-18,0,10,-8,-2
O=C(CN1CCOCC1)Nc1ccc(Oc2ccc(NC(=O)CN3CCOCC3)cc2)cc1,-37,-2,9,9,6
Cc1cccc(-n2[nH]c3c4c(ccc3c2=O)C(=O)c2ccccc2C4=O)c1,-9,-5,-17,-1,55*
CC(C)NS(=O)(=O)c1ccc2c(c1)NCC2,-48,-3,3,-12,9
CC(=O)N(C1=C(Cl)C(=O)c2ccccc2C1=O)C1CCCCC1,-20,nt,nt,-3,91*
CCOC(=O)c1cccc(NC(=O)CCNS(=O)(=O)c2ccc3c(c2)CCN3C(=O)CC)c1,70*,-4,6,3,21
COc1ccc(N2CCN(c3nc(-c4cccs4)nc4ccccc34)CC2)cc1,-9,-2,3,-3,-20
COc1ccc(/C=C2\SC(=S)N(CC3CCCO3)C2=O)cc1 (centres undefined),20,nt,nt,9,-24
CC(=O)OCC(=O)C1(O)CCC2C3CCC4=CC(=O)C=CC4(C)C3C(O)CC21C (centres undefined),11,nt,nt,3,16
O=Nc1ccc(NOC(=O)c2ccccc2Br)cc1,-27,-1,13,-15,-1
Cc1nn(C)cc1CN(C)S(=O)(=O)c1cccc([N+](=O)[O-])c1,-8,1,6,-3,12
Cc1c(NC(=O)c2ccc(S(=O)(=O)N3CCOCC3)cc2)c(=O)n(-c2ccccc2)n1C,-11,nt,nt,0,-37
CC(=O)c1ccc(Nc2ncnc3c2oc2ccccc23)cc1,21,-3,-3,72*,30
C=CCn1c(=NC(=O)c2ccc(S(=O)(=O)N3CCCc4ccccc43)cc2)sc2cc(S(N)(=O)=O)ccc21,-1,-4,-16,-2,54*
N#CC1=C(O)C(c2ccccc2)n2c1nc(=O)c1ccccc12 (centres undefined),7,1,2,90*,0
OC(CNCCc1ccccc1)c1ccccc1 (centres undefined),-10,0,10,5,-12
O=C1CCCC(O)=C1C(C#Cc1ccccc1)C1=C(O)CCCC1=O,-4,0,-5,4,52*
O=C(CNS(=O)(=O)c1ccccc1)Nc1ccc2c(c1)OCO2,-13,-2,14,-4,3
COc1ccc(C2=NN(c3ccccc3)C(=O)/C2=C\c2ccc(O)c(OC)c2)cc1,-31,3,12,7,52*
Brc1ccc(OCCCN2CCOCC2)cc1,65*,1,8,68,8
CN(C)C(=O)N1CCN(C(=O)N2CCOCC2)CC1,0,-4,8,-18,0
CCn1nnnc1SCC(=O)NC1Cc2ccccc2C1,-25,nt,nt,-1,9
COc1ccc(-c2csc(/C(C#N)=C\c3ccc(O)c([N+](=O)[O-])c3)n2)cc1OC,70*,nt,nt,12,102*
Cc1cc(N2CCCC2)nc2ccc(NC(=S)NC(C)C)cc12,-25,-2,-16,-5,61*
SMILES,Mcl1-Bid inh,Bim-Mcl-1,Arbovirus inh,14-3-3 Bad PPI,Mcl1 Noxa PPI
O=C(CCl)Nc1cc2[nH]c(=O)[nH]c2cc1Br,-17,3,7,-4,51*
C#CCn1cc(C=C2C(=O)c3ccccc3C2=O)c2ccccc21,i,25,-16,i,55*
N#Cc1cc2c(nc1SCC(=O)Nc1sc3c(c1C#N)CCC3)CCC2,-29,-1,-3,-12,7
NS(=O)(=O)c1cccc(NC(=O)CSc2nnc(-c3ccccc3F)n2C2CC2)c1,-44,nt,nt,3,0
O=C(CN1CCC(N2CCCCC2)CC1)N1CCCc2ccccc21,26,-1,2,87*,31
O=C(Nc1ccccc1)c1cccc(N2C(=O)CCC2=O)c1,4,0,-1,1,1
O=C(Nc1ccc2nc3ccccc3nc2c1)c1ccccc1,33,7,-24,4,81*
Cc1cc(N=Cc2c(O)ccc3cc(Br)ccc23)no1,-23,1,55*,2,84*
O=C(CCc1nc(-c2ccccc2Cl)no1)NCc1ccco1,-38,-1,-5,-5,10
CCCN(CCC)CCNC(=O)C1c2ccccc2C(=O)N2CCc3ccccc3C12 (centres undefined),-24,0,8,-13,1
Cn1cnnc1SCC(=O)Nc1nc(-c2ccccc2)cs1,-5,-2,-2,-2,56*
O=C1ON=C(c2ccccc2)/C1=C/c1ccc(OS(=O)(=O)c2ccccc2)cc1,18,-7,0,49,72*
Cc1nc(S/C(=C\c2ccc(OCc3ccccc3Cl)cc2)C(=O)O)n[nH]1,-36,-3,4,5,-27
Cc1nc(SCC(=O)NC(=O)NC(C)C)nc(C)c1C,-15,0,2,-3,64*
O=C(COC(=O)/C=C/c1ccco1)NCc1ccc2c(c1)OCO2,-30,-3,0,6,9
CCOc1cccc2cc(-c3nnc(NCc4ccco4)s3)c(=O)oc12,29,0,-5,10,64*
COC(=O)c1[nH]c2ccccc2c1NC(=O)c1ccccc1[N+](=O)[O-],-4,93*,-14,-11,-3
CCN=C1S/C(=C\c2ccc(-c3cccc(C(=O)O)c3)o2)C(=O)N1CC,-22,4,41*,-9,35
CC(=O)Nc1sc(N/N=C\c2ccccc2F)nc1-c1cccs1,-9,-8,-22,5,62*
O=C(N/N=C/c1ccc(Cl)c([N+](=O)[O-])c1)c1ccc2nc[nH]c2c1,-2,-4,8,-1,25
OC(COCC1COc2ccccc2O1)CN1CCN(c2ccccn2)CC1 (centres undefined),9,-1,0,80*,23
O=C1OCCC1Sc1nnc(-c2ccc(Cl)cc2Cl)o1 (centres undefined),-10,nt,nt,-13,-2
CCCC(c1nnnn1Cc1ccc(OC)cc1)N1CCC(C(N)=O)CC1 (centres undefined),-3,1,-2,75*,13
O=C(C[n+]1ccc2ccccc2c1)c1cccc2ccccc12,-31,3,6,17,24
N=C(N)n1c(N)nc2ccccc2c1=O,-4,nt,nt,10,-7
COc1ccc(NC(=O)COC(=O)CC2CC3CCC2C3)c([N+](=O)[O-])c1 (centres undefined),-14,-6,2,7,-9
Cc1cc(C)nc(/N=C(\N)N2CCc3ccccc32)n1,-31,49*,9,-9,9
CC(C)(C)n1nnnc1CN(Cc1ccco1)Cc1cc2cc3c(cc2[nH]c1=O)OCO3,-11,-3,5,-15,35

# Compound activity from PubChem BioAssay.
